Measured values reported in ChEMBL document CHEMBL1961873, “Compounds: GSK PKIS; Assays: Nanosyn kinase panel” (2012).

Experiments:
[1] = target: Sphingosine kinase 1 (Homo sapiens) (UniProt Q9NYA1); conditions: at 1 µM;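 further: mean SPHK1 inhibition value reported from the GSK PKIS kinase panel screen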
[2] = target: T1, Sphingosine kinase 2 (Homo sapiens) (UniProt Q9NRA0); conditions: at 0.1 µM
T1 sequence (whole entry): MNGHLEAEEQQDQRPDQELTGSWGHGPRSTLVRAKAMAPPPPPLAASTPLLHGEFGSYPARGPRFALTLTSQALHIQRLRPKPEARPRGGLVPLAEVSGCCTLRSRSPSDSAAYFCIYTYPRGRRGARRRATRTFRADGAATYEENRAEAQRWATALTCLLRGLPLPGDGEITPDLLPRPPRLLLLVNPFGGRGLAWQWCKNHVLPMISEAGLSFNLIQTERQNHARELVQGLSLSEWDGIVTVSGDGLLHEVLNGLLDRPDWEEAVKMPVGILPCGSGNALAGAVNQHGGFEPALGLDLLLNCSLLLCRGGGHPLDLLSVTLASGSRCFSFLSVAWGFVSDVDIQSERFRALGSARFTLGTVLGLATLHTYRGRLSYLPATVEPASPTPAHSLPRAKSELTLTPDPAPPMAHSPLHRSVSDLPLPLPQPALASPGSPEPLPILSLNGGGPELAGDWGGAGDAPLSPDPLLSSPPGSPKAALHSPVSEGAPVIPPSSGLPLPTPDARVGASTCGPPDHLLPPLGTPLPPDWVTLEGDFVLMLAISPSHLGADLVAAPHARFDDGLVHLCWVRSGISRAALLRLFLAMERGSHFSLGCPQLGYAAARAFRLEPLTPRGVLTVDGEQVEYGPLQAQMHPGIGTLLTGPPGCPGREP

[3] = target: T1, Sphingosine kinase 2 (Homo sapiens); conditions: at 1 µM
[4] = target: Casein kinase II subunit alpha (Homo sapiens) (UniProt P68400); conditions: at 0.1 µM
Casein kinase II subunit alpha (Homo sapiens), sequence (P68400 whole entry, looked up): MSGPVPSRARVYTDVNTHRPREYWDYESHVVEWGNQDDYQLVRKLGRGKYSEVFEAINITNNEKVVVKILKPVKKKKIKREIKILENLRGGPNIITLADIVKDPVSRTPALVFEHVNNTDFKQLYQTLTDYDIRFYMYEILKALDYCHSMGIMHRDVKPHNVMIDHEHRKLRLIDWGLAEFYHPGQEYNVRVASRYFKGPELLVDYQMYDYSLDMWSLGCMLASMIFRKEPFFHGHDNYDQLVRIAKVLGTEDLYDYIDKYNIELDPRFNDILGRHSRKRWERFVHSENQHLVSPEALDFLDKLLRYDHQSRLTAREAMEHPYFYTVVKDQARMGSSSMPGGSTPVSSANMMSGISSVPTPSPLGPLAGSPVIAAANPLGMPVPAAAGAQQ

[5] = target: Casein kinase II subunit alpha (Homo sapiens) (UniProt P68400); conditions: at 1 µM
[6] = target: T2, Inhibitor of nuclear factor kappa-B kinase subunit alpha (Homo sapiens) (UniProt O15111); conditions: at 0.1 µM
T2 sequence (whole entry): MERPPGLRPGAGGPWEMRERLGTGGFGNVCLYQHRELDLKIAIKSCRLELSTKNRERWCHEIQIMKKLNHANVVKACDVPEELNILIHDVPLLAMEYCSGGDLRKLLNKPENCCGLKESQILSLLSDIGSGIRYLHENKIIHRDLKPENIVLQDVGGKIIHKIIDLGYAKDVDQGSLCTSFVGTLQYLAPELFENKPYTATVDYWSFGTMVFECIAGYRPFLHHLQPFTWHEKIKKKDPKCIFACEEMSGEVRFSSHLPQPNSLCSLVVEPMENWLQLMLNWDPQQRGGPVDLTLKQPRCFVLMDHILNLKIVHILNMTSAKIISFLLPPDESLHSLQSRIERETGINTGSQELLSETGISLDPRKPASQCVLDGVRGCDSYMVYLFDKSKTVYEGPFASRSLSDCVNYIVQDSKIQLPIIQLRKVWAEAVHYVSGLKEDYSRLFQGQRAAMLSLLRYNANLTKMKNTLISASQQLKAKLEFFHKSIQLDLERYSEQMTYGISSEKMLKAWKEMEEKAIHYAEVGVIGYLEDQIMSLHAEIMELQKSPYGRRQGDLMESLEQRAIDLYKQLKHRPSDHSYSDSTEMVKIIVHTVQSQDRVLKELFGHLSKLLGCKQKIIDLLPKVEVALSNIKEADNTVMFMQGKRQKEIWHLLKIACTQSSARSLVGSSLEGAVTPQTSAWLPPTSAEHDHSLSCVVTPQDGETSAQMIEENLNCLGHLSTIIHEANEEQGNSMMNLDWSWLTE

[7] = target: T2, Inhibitor of nuclear factor kappa-B kinase subunit alpha (Homo sapiens); conditions: at 1 µM
[8] = target: T3, Inhibitor of nuclear factor kappa-B kinase subunit beta (Homo sapiens) (UniProt O14920); conditions: at 0.1 µM
T3 sequence (whole entry): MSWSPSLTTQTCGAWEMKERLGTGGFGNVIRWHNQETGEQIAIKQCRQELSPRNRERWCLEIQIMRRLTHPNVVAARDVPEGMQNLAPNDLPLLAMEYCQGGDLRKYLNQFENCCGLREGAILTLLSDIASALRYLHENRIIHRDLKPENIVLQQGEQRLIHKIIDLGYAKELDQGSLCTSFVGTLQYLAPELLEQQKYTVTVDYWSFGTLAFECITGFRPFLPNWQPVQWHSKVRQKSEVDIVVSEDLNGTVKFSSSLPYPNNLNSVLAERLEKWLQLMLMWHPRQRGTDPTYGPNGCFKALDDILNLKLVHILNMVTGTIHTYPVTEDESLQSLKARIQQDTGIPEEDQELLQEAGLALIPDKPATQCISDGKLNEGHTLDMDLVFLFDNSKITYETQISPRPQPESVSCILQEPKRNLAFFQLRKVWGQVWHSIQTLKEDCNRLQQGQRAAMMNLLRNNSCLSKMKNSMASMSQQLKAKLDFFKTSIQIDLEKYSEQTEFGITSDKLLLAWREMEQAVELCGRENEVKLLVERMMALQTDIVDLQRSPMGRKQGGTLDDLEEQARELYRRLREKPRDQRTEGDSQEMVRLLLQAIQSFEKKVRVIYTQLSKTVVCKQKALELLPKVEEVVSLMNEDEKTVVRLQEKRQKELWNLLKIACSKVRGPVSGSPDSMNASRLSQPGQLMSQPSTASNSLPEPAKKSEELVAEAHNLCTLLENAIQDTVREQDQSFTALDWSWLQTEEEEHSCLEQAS

[9] = target: T3, Inhibitor of nuclear factor kappa-B kinase subunit beta (Homo sapiens); conditions: at 1 µM
[10] = target: T4, Inhibitor of nuclear factor kappa-B kinase subunit epsilon (Homo sapiens) (UniProt Q14164); conditions: at 0.1 µM
T4 sequence (whole entry): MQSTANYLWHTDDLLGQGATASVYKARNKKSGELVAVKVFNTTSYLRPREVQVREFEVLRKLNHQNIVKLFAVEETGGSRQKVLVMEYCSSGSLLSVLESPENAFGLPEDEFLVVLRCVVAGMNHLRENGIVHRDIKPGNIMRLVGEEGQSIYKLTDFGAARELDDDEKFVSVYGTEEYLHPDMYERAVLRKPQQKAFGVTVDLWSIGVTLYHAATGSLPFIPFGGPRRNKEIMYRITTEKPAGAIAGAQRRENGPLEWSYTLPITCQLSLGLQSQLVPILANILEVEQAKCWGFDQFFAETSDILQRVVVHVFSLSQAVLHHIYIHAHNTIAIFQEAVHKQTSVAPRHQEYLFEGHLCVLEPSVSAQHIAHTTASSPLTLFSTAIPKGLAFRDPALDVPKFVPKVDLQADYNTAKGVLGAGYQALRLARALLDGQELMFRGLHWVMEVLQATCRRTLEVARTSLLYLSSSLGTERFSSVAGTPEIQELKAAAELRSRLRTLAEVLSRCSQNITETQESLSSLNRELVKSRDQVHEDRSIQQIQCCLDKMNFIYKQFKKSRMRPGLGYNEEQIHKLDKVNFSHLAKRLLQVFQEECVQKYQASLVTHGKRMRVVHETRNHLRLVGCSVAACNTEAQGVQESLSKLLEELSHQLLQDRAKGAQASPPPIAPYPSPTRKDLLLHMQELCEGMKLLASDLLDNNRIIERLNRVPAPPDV

[11] = target: T4, Inhibitor of nuclear factor kappa-B kinase subunit epsilon (Homo sapiens); conditions: at 1 µM
[12] = target: T5, Serine/threonine-protein kinase Nek1 (Homo sapiens) (UniProt Q96PY6); conditions: at 0.1 µM
T5 sequence (whole entry): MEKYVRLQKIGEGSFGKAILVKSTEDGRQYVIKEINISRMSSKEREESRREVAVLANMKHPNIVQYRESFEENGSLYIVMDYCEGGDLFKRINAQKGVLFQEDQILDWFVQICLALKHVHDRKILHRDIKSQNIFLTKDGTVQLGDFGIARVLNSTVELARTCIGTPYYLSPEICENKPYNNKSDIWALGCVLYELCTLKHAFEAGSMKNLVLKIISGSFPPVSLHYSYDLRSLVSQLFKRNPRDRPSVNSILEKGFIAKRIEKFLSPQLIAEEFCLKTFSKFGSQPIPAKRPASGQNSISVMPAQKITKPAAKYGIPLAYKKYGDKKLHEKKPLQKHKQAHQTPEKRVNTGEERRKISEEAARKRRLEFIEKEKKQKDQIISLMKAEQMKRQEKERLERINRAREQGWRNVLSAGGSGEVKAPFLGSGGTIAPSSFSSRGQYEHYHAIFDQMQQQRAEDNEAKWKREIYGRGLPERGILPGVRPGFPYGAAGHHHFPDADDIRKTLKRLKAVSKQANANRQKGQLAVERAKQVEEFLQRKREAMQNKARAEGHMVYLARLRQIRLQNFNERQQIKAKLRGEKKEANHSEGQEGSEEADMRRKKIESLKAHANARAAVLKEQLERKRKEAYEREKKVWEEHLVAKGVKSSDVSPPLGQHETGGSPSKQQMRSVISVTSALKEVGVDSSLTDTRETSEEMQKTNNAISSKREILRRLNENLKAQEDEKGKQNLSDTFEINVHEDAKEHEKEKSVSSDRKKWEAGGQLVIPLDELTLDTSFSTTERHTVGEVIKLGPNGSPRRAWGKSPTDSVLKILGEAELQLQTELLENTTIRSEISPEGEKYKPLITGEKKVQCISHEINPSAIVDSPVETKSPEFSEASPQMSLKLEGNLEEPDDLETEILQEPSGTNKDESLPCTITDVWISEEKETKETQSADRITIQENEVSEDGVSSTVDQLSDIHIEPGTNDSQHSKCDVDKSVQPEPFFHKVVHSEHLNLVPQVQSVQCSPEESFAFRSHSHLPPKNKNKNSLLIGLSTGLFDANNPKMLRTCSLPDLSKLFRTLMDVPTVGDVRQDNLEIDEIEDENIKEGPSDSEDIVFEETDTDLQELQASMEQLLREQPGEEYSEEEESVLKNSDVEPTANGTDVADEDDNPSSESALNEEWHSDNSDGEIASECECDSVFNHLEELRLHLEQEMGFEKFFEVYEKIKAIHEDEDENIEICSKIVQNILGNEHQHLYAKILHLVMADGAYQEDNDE

[13] = target: T5, Serine/threonine-protein kinase Nek1 (Homo sapiens); conditions: at 1 µM
[14] = target: T6, Serine/threonine-protein kinase Nek2 (Homo sapiens) (UniProt P51955); conditions: at 0.1 µM
T6 sequence (whole entry): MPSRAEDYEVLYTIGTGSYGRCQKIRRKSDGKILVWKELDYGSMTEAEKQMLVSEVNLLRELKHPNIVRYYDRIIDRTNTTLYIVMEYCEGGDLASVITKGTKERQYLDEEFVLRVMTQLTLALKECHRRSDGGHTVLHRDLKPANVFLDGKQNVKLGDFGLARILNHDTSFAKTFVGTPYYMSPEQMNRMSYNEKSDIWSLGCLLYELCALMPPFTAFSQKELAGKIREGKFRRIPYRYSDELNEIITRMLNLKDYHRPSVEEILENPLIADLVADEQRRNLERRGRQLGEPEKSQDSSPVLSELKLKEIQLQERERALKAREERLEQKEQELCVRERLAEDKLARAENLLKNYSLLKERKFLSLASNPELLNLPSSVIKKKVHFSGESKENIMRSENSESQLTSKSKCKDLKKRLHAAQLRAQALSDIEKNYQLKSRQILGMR

[15] = target: T6, Serine/threonine-protein kinase Nek2 (Homo sapiens); conditions: at 1 µM
[16] = target: Serine/threonine-protein kinase Nek6 (Homo sapiens) (UniProt Q9HC98); conditions: at 0.1 µM
Serine/threonine-protein kinase Nek6 (Homo sapiens), sequence (Q9HC98 whole entry): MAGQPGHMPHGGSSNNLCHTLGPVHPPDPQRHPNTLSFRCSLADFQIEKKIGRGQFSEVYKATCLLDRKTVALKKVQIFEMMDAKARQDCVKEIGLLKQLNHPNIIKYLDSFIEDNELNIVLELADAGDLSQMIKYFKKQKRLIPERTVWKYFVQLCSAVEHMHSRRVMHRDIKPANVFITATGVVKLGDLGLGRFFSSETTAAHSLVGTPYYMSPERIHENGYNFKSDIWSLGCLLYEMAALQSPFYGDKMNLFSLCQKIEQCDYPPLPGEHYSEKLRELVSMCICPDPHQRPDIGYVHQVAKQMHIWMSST

[17] = target: Serine/threonine-protein kinase Nek6 (Homo sapiens) (UniProt Q9HC98); conditions: at 1 µM
[18] = target: Serine/threonine-protein kinase Nek7 (Homo sapiens) (UniProt Q8TDX7); conditions: at 0.1 µM
Serine/threonine-protein kinase Nek7 (Homo sapiens), sequence (Q8TDX7 whole entry, looked up): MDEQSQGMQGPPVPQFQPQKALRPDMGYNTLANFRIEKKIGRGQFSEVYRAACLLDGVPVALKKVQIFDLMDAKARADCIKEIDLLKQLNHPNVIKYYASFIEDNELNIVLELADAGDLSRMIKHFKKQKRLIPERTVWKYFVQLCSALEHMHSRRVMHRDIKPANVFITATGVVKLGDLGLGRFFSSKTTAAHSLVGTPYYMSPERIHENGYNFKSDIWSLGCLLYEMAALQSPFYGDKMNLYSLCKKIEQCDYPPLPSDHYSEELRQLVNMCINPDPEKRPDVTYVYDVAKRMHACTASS

[19] = target: Serine/threonine-protein kinase Nek7 (Homo sapiens) (UniProt Q8TDX7); conditions: at 1 µM
[20] = target: T7, Serine/threonine-protein kinase Nek9 (Homo sapiens) (UniProt Q8TD19); conditions: at 0.1 µM;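 further: reported value is the mean percent inhibition of NEK9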
T7 sequence (whole entry): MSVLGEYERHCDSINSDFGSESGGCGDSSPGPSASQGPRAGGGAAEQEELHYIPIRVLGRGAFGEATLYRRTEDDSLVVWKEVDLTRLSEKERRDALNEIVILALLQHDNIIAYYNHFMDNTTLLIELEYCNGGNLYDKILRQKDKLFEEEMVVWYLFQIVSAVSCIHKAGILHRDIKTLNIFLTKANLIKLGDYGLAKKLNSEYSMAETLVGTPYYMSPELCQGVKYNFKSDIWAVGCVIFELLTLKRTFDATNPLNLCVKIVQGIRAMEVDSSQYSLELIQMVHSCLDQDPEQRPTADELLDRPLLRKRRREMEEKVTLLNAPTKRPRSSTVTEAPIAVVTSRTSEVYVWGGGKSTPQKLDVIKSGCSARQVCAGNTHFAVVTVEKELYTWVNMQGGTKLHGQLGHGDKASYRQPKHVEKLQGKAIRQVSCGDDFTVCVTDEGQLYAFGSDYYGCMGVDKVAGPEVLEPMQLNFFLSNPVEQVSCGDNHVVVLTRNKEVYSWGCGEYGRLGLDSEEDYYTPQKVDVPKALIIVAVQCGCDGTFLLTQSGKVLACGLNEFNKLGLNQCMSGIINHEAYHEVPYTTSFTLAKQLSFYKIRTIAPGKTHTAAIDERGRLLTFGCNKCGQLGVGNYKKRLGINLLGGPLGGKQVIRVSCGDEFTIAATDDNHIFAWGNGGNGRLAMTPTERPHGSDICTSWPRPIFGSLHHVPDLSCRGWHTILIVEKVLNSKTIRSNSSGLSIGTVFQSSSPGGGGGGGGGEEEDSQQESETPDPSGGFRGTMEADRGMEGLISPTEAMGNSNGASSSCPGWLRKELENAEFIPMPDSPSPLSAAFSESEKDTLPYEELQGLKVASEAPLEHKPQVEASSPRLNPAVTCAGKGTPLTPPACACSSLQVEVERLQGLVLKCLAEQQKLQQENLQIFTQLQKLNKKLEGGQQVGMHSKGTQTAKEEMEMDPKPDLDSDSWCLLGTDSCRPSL

Sphingosine kinase 1 (Homo sapiens), sequence (Q9NYA1 whole entry): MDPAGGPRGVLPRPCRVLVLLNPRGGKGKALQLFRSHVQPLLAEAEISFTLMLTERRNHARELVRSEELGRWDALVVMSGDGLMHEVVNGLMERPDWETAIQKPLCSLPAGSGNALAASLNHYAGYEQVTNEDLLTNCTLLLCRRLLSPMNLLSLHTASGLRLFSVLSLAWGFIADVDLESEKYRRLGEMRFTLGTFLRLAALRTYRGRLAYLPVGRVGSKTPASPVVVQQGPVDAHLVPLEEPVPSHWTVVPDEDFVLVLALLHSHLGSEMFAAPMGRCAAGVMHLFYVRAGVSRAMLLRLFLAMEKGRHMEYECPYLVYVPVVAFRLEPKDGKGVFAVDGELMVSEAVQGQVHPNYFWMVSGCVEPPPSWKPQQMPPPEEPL

Compound: NS(=O)(=O)c1ccc(N/N=C2\C(=O)Nc3ccc(C(=O)NCc4ccncc4)cc32)cc1
- inhibition [1]: 0.35%
- inhibition [2]: 2.9%
- inhibition [3]: -0.04%
- inhibition [4]: 4.7%
- inhibition [5]: 13.1%
- inhibition [6]: 2.72%
- inhibition [7]: 0.67%
- inhibition [8]: 5.86%
- inhibition [9]: 5.23%
- inhibition [10]: 14.4%
- inhibition [11]: 49.1%
- inhibition [12]: 1.96%
- inhibition [13]: 4.03%
- inhibition [14]: 4.39%
- inhibition [15]: 3.78%
- inhibition [16]: 3.86%
- inhibition [17]: 5.08%
- inhibition [18]: 3.8%
- inhibition [19]: 4.4%
- inhibition [20]: 9.13%
